High-throughput results as filed in PubChem BioAssay.
ABCB6 inh MLPCN: inhibitors of human ABC transporter ABCB6; K562-ABCB6 porphyrin accumulation, flow cytometry, 1 h; stronger effect = lower value; AID 602162; 360,000 compounds, 0.19% hits; fluorescence ratio to DMSO, % at 10 µM; Q9NP58;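 active means fluorescence ratio to DMSO below 75%, the collection mean minus 3 SD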;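 further: signal is porphyrin accumulated inside mitochondria; 100% equals median channel fluorescence of DMSO control wells; lower ratio means ABCB6 inhibition with less porphyrin fluorescence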
Target sequence (Q9NP58 whole entry, looked up): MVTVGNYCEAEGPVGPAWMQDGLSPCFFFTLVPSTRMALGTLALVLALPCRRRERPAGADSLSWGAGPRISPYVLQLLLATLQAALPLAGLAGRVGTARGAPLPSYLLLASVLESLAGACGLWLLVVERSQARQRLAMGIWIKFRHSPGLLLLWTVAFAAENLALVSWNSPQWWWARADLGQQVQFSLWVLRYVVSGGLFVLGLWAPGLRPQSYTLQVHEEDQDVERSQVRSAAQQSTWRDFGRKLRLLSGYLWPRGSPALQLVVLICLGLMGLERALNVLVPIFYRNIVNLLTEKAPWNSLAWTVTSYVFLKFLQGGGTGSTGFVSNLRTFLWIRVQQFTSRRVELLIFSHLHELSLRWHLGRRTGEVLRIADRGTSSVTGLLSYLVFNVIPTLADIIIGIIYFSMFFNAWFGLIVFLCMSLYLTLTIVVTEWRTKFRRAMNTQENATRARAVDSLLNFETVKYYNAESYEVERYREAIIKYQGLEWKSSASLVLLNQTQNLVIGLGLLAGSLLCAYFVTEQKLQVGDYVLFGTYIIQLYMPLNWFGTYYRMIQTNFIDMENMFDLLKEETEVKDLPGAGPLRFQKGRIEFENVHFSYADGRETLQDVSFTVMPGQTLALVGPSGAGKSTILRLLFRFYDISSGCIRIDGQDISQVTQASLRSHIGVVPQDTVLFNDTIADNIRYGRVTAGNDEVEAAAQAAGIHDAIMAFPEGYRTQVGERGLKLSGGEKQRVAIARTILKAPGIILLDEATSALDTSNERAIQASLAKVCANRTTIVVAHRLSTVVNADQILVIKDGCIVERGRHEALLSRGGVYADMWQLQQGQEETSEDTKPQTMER
PG9 binder: binds the HIV-1 gp120 antibody PG9. TR-FRET gp120-PG9 antibody binding. inhibition, % at 6.7 µM. 360,000 compounds, 0.43% hits. AID 624416; in the data active means inhibition above about 8.5%
rCAG RNA binder: binds r(CAG) RNA repeats; r(CAG) RNA repeat, TO-PRO-1 dye displacement fluorescence; inhibition, % at 3 µM; 370,000 compounds, 1.3% hits; AID 651821;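 active means inhibition above the plate cutoff, the mean of all test compounds on that plate plus 3 SD, cut at about 35% in these data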;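 further: 0% = DMSO alone and 100% = 100 µM mitoxantrone as full dye displacement; higher means more dye released from RNA so lower well fluorescence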
Granule exo inh: lytic granule exocytosis inhibition; 360,000 compounds, 0.66% hits; TALL-104 LAMP-1 surface exposure, flow cytometry; cells stimulated with thapsigargin and PMA; inhibition, % at 10 µM;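 active means inhibition above about 55%, limit read from the data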
ABCB6 inh CP1: inhibitors of human ABC transporter ABCB6. shares compounds with ABCB6 inh MLPCN. 700 tested, under 10 active. ratio response (% of DMSO), % at 10 µM. K562-ABCB6 porphyrin accumulation, flow cytometry, 1 h; stronger effect = lower value;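 active means repeat-averaged ratio response below 75% of DMSO, the collection mean minus 3 SD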;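 further: median porphyrin fluorescence at 575 nm with 488 nm excitation from mitochondria; lower ratio means less porphyrin signal so ABCB6 inhibition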
Starred values were filed as active, the others as inactive; x = no result shown. In the library only some 2.5% were active in any assay of this set; here they are far more common.

SMILES	ABCB6 inh MLPCN	PG9 binder	rCAG RNA binder	Granule exo inh	ABCB6 inh CP1
O=c1c(C(c2ccc(Br)cc2)c2c(O)nc3n(c2=O)CCS3)c(O)nc2n1CCS2	74*	0	8	1	102
Cc1cc(C)cc(CC(=O)N2CCC2(C)C(=O)NS(=O)(=O)c2cccc(OC(F)F)c2)c1 (configuration not stated)	95	1	23	2	99
COc1ccccc1NS(=O)(=O)c1cccc(C(=O)N/N=C/c2ccc(OCC(=O)O)cc2)c1	99	0	15	-2	x
COc1ccc(Cl)cc1NC(=O)COC(=O)CCCC1=NS(=O)(=O)c2ccccc2N1	101	-1	18	-1	102
O=C(CCc1ccc(S(=O)(=O)N2CCOCC2)cc1)Oc1ccccc1	62*	-2	1	0	98
CCn1c(SCC(=O)c2ccccc2)nnc1-c1cccnc1	71*	0	-3	3	101
COc1ccc(CNC(=O)CSc2nnc(C)s2)cc1	74*	-1	-2	1	97
O=[N+]([O-])c1cc(-c2ccccc2)cc([N+](=O)[O-])c1O	105	-1	11	5	x
CN(C)Cc1c(O)ccc2c3c(c(=O)oc12)CCCCC3	92	2	2	2	x
COc1ccc(-c2cc(=O)oc3cc(OC(C)C(=O)NCc4ccccn4)ccc23)cc1 (configuration not stated)	96	-1	-5	-1	x
CC1CCCCC1NC(=O)COC(=O)c1ccc2c(c1)NC(=O)CS2 (configuration not stated)	89	0	-1	4	x
COCC1CCCN(C(=O)c2ccc(OC3CCN(Cc4ccccn4)CC3)cc2)C1 (configuration not stated)	12*	-1	-12	1	95
Cc1ccc2sc(N(CCCN(C)C)C(=O)c3ccc(S(=O)(=O)N4CCOCC4)cc3)nc2c1C	99	-1	-4	9	x
Cc1cc2c(Nc3cccc(O)c3)ncnc2s1	101	0	-1	-23	x
CC(C)NC(=O)N(C)C[C@H]1OCc2cn(nn2)CCCC(=O)N([C@H](C)CO)C[C@@H]1C	x	0	-1	x	x
COc1ccc2nc(NC(=O)CNS(=O)(=O)c3cccs3)sc2c1	100	0	9	10	x
CNC(=O)c1cc(Nc2nnc(-c3ccc(C)c(S(N)(=O)=O)c3)c3ccccc23)ccc1OC	74*	-1	1	4	101
O=C(COc1cccc(C(F)(F)F)c1)Nc1ccc(S(=O)(=O)N2CCCC2)cc1	60*	-2	3	9	102
CCOc1cc(CNc2ncnc3nc[nH]c23)ccc1OC	73*	1	3	-5	100
O=C(CCn1c(=O)oc2ccccc21)NCc1ccc2c(c1)OCO2	95	-1	2	2	x
CC12CCC(C(=O)N(CCCCN3CCN(c4ccccn4)CC3)C1=O)C2(C)C (configuration not stated)	58*	-2	-7	2	99
O=C(O)c1cc(S(=O)(=O)N(Cc2ccccc2)c2ccccc2Cl)ccc1Cl	102	0	33	0	x
CCC(=O)Nc1c(C#N)c2nc3ccccc3nc2n1-c1ccc(C)cc1	101	7	11	3	x
Cc1cccc(C(C)C)c1NC(=O)COC(=O)CCC(=O)N(CC(C)C)c1c(N)n(CC(C)C)c(=O)[nH]c1=O	97	0	-2	-6	99
O=C(NCc1ccc(F)cc1)c1cc(C2CCCCN2S(=O)(=O)c2ccc(F)cc2F)on1 (configuration not stated)	103	-2	1	6	x
SMILES	ABCB6 inh MLPCN	PG9 binder	rCAG RNA binder	Granule exo inh	ABCB6 inh CP1
O=C(COC(=O)CCCC1=NS(=O)(=O)c2ccccc2N1)Nc1ccc(Br)cc1	104	1	12	-5	97
O=C(c1ccco1)N1CCC(c2nc3c(nnn3Cc3ccc(F)cc3)c(=O)[nH]2)CC1	98	0	2	3	100
Cc1cnc(NC(=O)c2sc(Nc3ccccc3)nc2N)o1	19*	-5	-2	-5	98
O=C(Nc1cccc2cccnc12)c1ccc2c(c1)OCCO2	43*	2	2	4	97
CCOC(=O)C(C)NC(=O)CCc1nnc2ccc(N3CCC(C)CC3)nn12 (configuration not stated)	72*	3	-12	-14	99
CCCC(=O)Nc1nc(C)c(-c2csc(Nc3cc(OC)ccc3OC)n2)s1	100	-2	22	-3	x
O=C(NCc1ccccc1)c1cc(-c2cccs2)on1	62*	-3	-1	-1	101
COC(=O)[C@@H](NC(=O)Nc1ccc(S(N)(=O)=O)cc1)C(C)C	71*	1	2	-2	103
Oc1ccc(C2=CSC3=NCCN23)cc1O	101	-2	-3	7	x
CC1CCN(c2ccc3nnc(CCC(=O)N4CCCCC4)n3n2)CC1	98	0	-9	-2	100
Cn1c(CN2CCN(C(=O)c3ccccc3)CC2)nc2cc([N+](=O)[O-])ccc21	70*	-1	-1	3	95
Cc1noc(NS(=O)(=O)c2ccc(NC(=O)c3ccoc3C)cc2)c1C	102	-1	16	-6	x
CC(/C=C1\SC(=S)N(NC(=O)c2ccc(C)cc2)C1=O)=C\c1ccccc1	91	x	x	-3	x
CCOC(=O)c1c(NC(=O)CCN2C(=O)c3ccccc3C2=O)sc(C(=O)OC(C)C)c1C	70*	-1	4	0	99
COc1cccc(/C=C/C(=C2/C(=O)N(c3ccccc3)N=C2C)c2ccc(C)cc2)c1OC	88	2	0	0	x
C/C(N)=C(/C#N)C(=O)COC(=O)C1CCN(S(=O)(=O)c2cccs2)CC1	104	-1	2	-1	101
CC1CCN(S(=O)(=O)c2ccc(NC(=O)CN3CCN(c4ccccc4)CC3)cc2)CC1	73*	-1	-5	-3	102
COC(=O)[C@]12C[C@H](CC(=O)NCCCN3CCCC3=O)C(=O)N(Cc3ccc(Cl)cc3Cl)C1=C[C@H](C(C)C)O[C@@H]2C1CC1	x	x	4	x	x
CC1(C(=O)NS(=O)(=O)c2ccccc2)CCN1C(=O)CCc1ccc(Cl)cc1Cl (configuration not stated)	96	2	27	3	98
CC(=O)CC[C@H]1CC[C@]2(CCCN(C(=O)C3CCCCC3)C2)O1	x	x	1	x	x
NC(N)=NS(=O)(=O)c1ccc(NC(=S)NC(=O)Cc2ccc(Cl)cc2)cc1	101	2	5	1	x
CCCOc1ccc(/C=N/Nc2ccccc2[N+](=O)[O-])c(O)c1	92	-2	5	4	x
CCOC(=O)c1ccc(S(=O)(=O)N2CCC(C(=O)OCC)CC2)cc1	60*	1	-8	-2	103
